mIDH1 inhibitor = qHTS for Inhibitors of mutant isocitrate dehydrogenase 1 (IDH1): qHTS | Isocitrate dehydrogenase [NADP] cytoplasmic (Homo sapiens), O75874 | IDH1-R132H enzyme, NADPH consumption, diaphorase/resazurin fluorescence | Potency, µM (series often up to 76.6 µM), without a hit: top-dose activity change, negative = inhibition, actives largely listed as inhibitors | actives 0.093% (n = 390,000) | AID 602179, 2012; also: % is scaled to controls: 0 for no effect and ±100 for the full control effect; nearly all actives have a fitted effect of over 65% in size
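IDH1-R132H (0.5 ug/mL dispensed) in pH 7.5 Tris buffer was preincubated 30 min with compound, then given a substrate mix of 0.016 mM NADPH and 2 mM alpha-KG for 80 min at room temperature; remaining NADPH was read by diaphorase/resazurin fluorescence.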
TrxR1 substrate = qHTS Assay for Substrates of Mammalian Selenoprotein Thioredoxin Reductase 1 (TrxR1): qHTS | Thioredoxin reductase 1, cytoplasmic (Rattus norvegicus), O89049 | purified TrxR1 substrate turnover, NADPH consumption readout | Potency, µM (highest dose often 114 µM), inactives show at the highest dose activity change, negative = substrate turnover | actives 0.01% (n = 390,000) | AID 588456, 2011; also: % is scaled to controls: 0 for no effect and ±100 for the full control effect; nearly all actives have a fitted effect of over 50% in size
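Rat TrxR1, dispensed at 90 nM, was prereduced with 400 uM NADPH (final) for 5 min at ~22 deg C, then incubated with compound 15 min before 400 uM selenite. A first-read NADPH fluorescence drop versus no-compound background flagged substrates.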
GRP78 ERSR act = qHTS for Inducers of the Endoplasmic Reticulum Stress Response (ERSR) in Human Glioma: qHTS; AID 602332, 2012; Potency, µM, without a hit: at the top dose activation, usual class: activators; actives 0.02% (n = 420,000); U87-MG GRP78 promoter luciferase reporter, 16 h; also: series mostly up to about 76 µM; % of control where 0% means no effect; nearly all actives have a fitted effect of over 35% in size
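ERSR induction read as luciferase luminescence (Bright-Glo, 10 min at room temperature) in stably transfected human U87-MG glioma cells exposed to compounds for 16 h, using GRP78 as sensor.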
Anesthetic bind = qHTS Assay for Identification of Novel General Anesthetics; Ferritin light chain (Equus caballus), P02791; apoferritin/1-aminoanthracene competitive binding, fluorescence; Potency, µM (titrated, usually from 77.5 µM), for inactives: at the top dose activity change, negative = displacement, hits mostly inhibitors; actives 0.074% (n = 350,000); AID 485281, 2010; also: % is scaled to controls: 0 for no effect and ±100 for the full control effect; nearly all actives have a fitted effect of over 20% in size
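Steps: apoferritin (10 uM) was premixed with half-saturated 1-AMA in PBS, compounds were pin-transferred, plates stood 10 min at room temperature, fluorescence was read at 380/535 nm, and curves were fitted with a Hill equation.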
12-LOX inh = Primary qHTS assay for inhibitors of human arachidonate 12S-lipoxygenase (ALOX12): Round 2; purified 12hLO, xylenol orange hydroperoxide absorbance; Potency, µM (series often up to 108 µM), for the others: top-dose activity change, negative = inhibition, actives largely listed as inhibitors; actives 1.1% (n = 580,000); AID 1671190, 2021; also: % is scaled to controls: 0 for no effect and ±100 for the full control effect
Target sequence (P18054 whole entry, looked up): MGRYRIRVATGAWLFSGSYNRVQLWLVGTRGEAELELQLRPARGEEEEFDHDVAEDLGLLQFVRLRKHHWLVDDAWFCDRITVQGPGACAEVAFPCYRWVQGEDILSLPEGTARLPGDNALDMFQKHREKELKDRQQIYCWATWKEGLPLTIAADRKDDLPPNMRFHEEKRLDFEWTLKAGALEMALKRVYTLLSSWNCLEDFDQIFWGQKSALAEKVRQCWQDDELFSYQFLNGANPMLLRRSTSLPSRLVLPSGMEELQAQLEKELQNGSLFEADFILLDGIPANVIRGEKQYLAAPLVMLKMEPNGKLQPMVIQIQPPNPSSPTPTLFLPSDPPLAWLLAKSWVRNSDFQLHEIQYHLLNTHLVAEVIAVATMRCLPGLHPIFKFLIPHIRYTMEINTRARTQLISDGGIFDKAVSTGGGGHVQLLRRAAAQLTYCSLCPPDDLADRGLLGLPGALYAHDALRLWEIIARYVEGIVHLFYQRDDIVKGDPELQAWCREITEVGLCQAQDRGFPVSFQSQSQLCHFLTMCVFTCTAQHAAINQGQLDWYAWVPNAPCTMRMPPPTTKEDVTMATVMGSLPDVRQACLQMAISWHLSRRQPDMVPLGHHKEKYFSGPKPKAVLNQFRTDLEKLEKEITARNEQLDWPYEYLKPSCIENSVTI
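Purified human 12hLO at 150 nM in 25 mM Hepes, 0.01% Triton X-100, pH 7.0, preincubated 15 min at room temperature with compound. Reaction started with 40 uM arachidonic acid, 30 min at room temperature. Hydroperoxide measured by Fe-xylenol orange, 573/405 nm absorbance ratio.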
TrxR1 inh = qHTS Assay for Inhibitors of Mammalian Selenoprotein Thioredoxin Reductase 1 (TrxR1): qHTS. actives 1% (n = 390,000). AID 588453, 2011. Potency, µM (highest dose often 114 µM), without a hit: at the top dose activity change, negative = inhibition, most hits filed as inhibitors. recombinant rTrxR1, NADPH fluorescence consumption, selenite substrate. Thioredoxin reductase 1, cytoplasmic (Rattus norvegicus), O89049; also: % is scaled to controls: 0 for no effect and ±100 for the full control effect; nearly all actives have a fitted effect of over 65% in size
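Rat TrxR1 (90 nM in the dispensed reagent) was pre-reduced with 400 uM NADPH for 5 min at room temperature, then incubated with compound for 15 min. After 400 uM selenite was added, NADPH fluorescence (Ex 340/Em 450 nm) was followed for 8 min.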
* = called active by the depositor; ? = inconclusive; · = no result shown; ! = a repeat was not active; [ ] = another dose, or the depositor's remark. In the library only some 1.7% were active in any assay of this set; here they are far more common. Calls follow the shape of the dose curve; as a rule, active = well fitted curve in the direction sought with a large enough effect; inconclusive = small, poorly fitted or top-dose-only effect, or another doubt; inactive = no such curve, though single readings can be large; an effect the other way counts as inactive or inconclusive. Potency is read from the fitted curve at half-maximal effect.

SMILES	mIDH1 inhibitor	TrxR1 substrate	GRP78 ERSR act	Anesthetic bind	12-LOX inh	TrxR1 inh
Cc1ccccc1NC(=O)C1=Cc2sc3c(c2CS1)CCCC3	·	·	·	·	20µM*	·
O=C(C1=C(O)C(=O)N(CCN2CCOCC2)C1c1ccc(Br)cc1)c1cc2ccccc2o1 (centres undefined)	-11%	-7%	-6%	?	?	10%
O=C(CC[C@H]1O[C@@H](n2ccc(=O)[nH]c2=O)[C@H](O)[C@@H]1O)N[C@@H](Cc1ccccc1)C(=O)NCc1ccccc1	·	·	-1%	·	-3%	·
COc1ccccc1N(O)C1CC(=O)N(c2ccc(F)cc2)C1=O (centres undefined)	17%	0%	7%	4%	0%	0.89µM*
O=C(NC(=S)Nc1ccc(N2CCOCC2)cc1)c1ccccc1	10%	2%[57.1 µM]	0%	-14%	?	?
CCNC(=S)N/N=C/c1cccc(OCc2c(F)cccc2Cl)c1	9%	-12%	0%	42%	40µM*	-23%
Cc1ccc(N2C(=O)/C(=C/c3cccnc3)SC2=S)cc1	0%	0%[57.1 µM]	-2%	2%	3%	-5%[57.1 µM]
Cc1ccc(S(=O)(=O)Nc2ccc(S(=O)(=O)Nc3ccccc3)cc2[N+](=O)[O-])cc1	·	·	·	·	25µM*	·
Cc1c(OCC(=O)Nc2cc(Cl)cc(Cl)c2)c(=O)ccn1CCO	·	·	·	·	9%	·
CCOC(=O)c1sc(NC(=O)CCCC(=O)O)c(C#N)c1C	·	·	·	·	6.3µM*	·
COC(=O)C1=C(C)N(c2ccc(Cl)c(Cl)c2)C(=O)C1	6%	-1%	-13%	4%	?	50µM*
COc1cccc(CNCCNC(=O)c2nonc2N)c1	7%	2%	-4%	8%	?	14%
C/C(=N\NC(=S)NCCc1ccccc1)c1ccc(C)cc1	0%	-1%[57.1 µM]	-1%	2%	40µM*	34%[57.1 µM]
CSc1ccc(/C=C2\C(=O)Oc3ccccc32)cc1	·	·	·	·	32µM*	·
Cc1nn(C)c(C)c1NC(=O)CCl	16%	17%[57.1 µM]	-3%	-10%	14µM*	31%[11.4 µM]
O=C(CCl)Nc1c2c(nn1-c1ccccc1)CSC2	4%	-3%	?	-6%	-5%	13µM*
O=C(NN1C(=O)/C(=C/C=C/c2ccco2)SC1=S)c1ccccc1O	-2%	-17%	-1%	2%	13µM*	56µM*
COc1cc(/C=C/C(=O)OCCOc2ccc(Cl)cc2)ccc1O	·	·	·	·	20µM*	·
Cc1cccc(NC(=O)CSc2nnc(NC(=O)CN3CCCCC3)s2)c1	·	·	·	-9%	23%	·
CN(CCO)c1ccc(C=NNc2ccc([N+](=O)[O-])cc2S(=O)(=O)Nc2ccccc2C(=O)O)cc1	3%	2%[57.1 µM]	-1%	·	40µM*	-4%[57.1 µM]
CNc1nc(-c2ccc(NC(C)=O)cc2F)cs1	·	·	·	·	32µM*	·
COc1ccc(-c2ocnc2C(=O)Nc2cccc(OC)c2)cc1	·	·	·	·	2%	·
NS(=O)(=O)c1ccc(NC(=S)Nc2ccn(Cc3cccc4ccccc34)n2)cc1	-2%	-1%[57.1 µM]	-9%	-7%	22µM*	13µM*
Cc1cc2oc(=O)cc(CN3CCN(c4ccc(F)cc4)CC3)c2cc1C	·	·	·	·	13%	·
O=C1Nc2cc(C(=O)NCCN3CCCCCC3)ccc2S/C1=C/c1ccccc1F	-6%	·	-14%	·	28µM*	·
SMILES	mIDH1 inhibitor	TrxR1 substrate	GRP78 ERSR act	Anesthetic bind	12-LOX inh	TrxR1 inh
O=C(/C=C\NCC(=O)c1ccccc1)c1ccc2ccccc2c1	5%	3%	3%	-19%	35µM*	?
NC(=O)/C(=N\OC(=O)c1ccco1)c1nc(-c2ccc(Br)cc2)cs1	-8%	7%	-4%	?	-7%	7.1µM*
O=C(c1ccccn1)N1CCCC2(CC(c3ccccc3)=NO2)C1 (centres undefined)	·	·	·	·	-3%[6.33 µM]	·
Cc1oc(-c2nc(C#N)c(NCc3ccccc3)o2)cc1S(=O)(=O)N1CCCC1	·	·	·	·	22%	·
CC(Oc1ccc(C(N)=O)cc1)C(N)=O (centres undefined)	·	·	·	·	9%	·
O=C1NCC2(CCCN(C(=O)CCc3nc4ccccc4[nH]c3=O)C2)O1 (centres undefined)	·	·	·	·	63%	·
O=C(O)c1ccc(Cl)c(S(=O)(=O)N(Cc2ccccc2)c2ccccc2)c1	?	4%	-2%	2%	-8%	11%
O=C(Nc1cc(S(=O)(=O)N2CCOCC2)ccc1N1CCCC1)c1ccc2c(c1)S(=O)(=O)c1ccccc1C2=O	-10%	6%[57.1 µM]	-4%	-15%	14µM*	14%[57.1 µM]
COc1cc(C(=O)NNC(=S)NC(=O)c2ccccc2C)cc(OC)c1OC	1%	2%[11.4 µM]	0%	-7%	-20%	-3%[11.4 µM]
CC1C(=O)N2CCCc3cc(S(=O)(=O)N(Cc4ccccc4)c4ccccc4)cc1c32 (centres undefined)	·	·	·	·	10µM*	·
Cc1ccc2nc(N3C(=O)C(O)=C(C(=O)c4ccc(C)o4)C3c3cccc(O)c3)sc2c1 (centres undefined)	-2%	5%[57.1 µM]	4%	-9%	13µM*!	13%[57.1 µM]
CCc1nnc(NS(=O)(=O)c2ccc(NC(=S)NC(=O)c3ccccc3)cc2)s1	-3%	-16%	-2%	1%	7.9µM*	28µM*
O=C(Cc1cccs1)N(Cc1ccco1)C1CC1	·	·	·	·	14µM*	·
N#Cc1nc(-c2cccc3ccccc23)oc1NCCc1ccccc1	·	·	·	·	-23%	·
O=C1N/C(=C/c2ccc(N3CCOCC3)cc2)C(=O)N1Cc1ccc(F)cc1	0%	-1%	-3%	-10%	-1%	3%
C=CCc1ccc(C(=O)N2CCCC3(CCC(=O)N(C4CC4)C3)C2)cc1 (centres undefined)	·	·	·	·	-7%	·
Oc1cc2c(cc1C(c1ccc(Cl)c(Cl)c1)N1CCCC1)OCO2 (centres undefined)	28%	3%[57.1 µM]	-3%	?	4.5µM*	3.5µM*
O=C(C[C@H]1NC(=O)c2ccccc2NC1=O)Nc1cccc(C(F)(F)F)c1	·	·	·	·	-5%	·
COC(=O)C(C)Oc1cc(OC(C)C(=O)OC)c2c(C)c(Cl)c(=O)oc2c1 (centres undefined)	11%	404%	40µM*	-20%	5%	?
CCCSC1=C(C#N)C(c2cccnc2)C(C(=O)OCC)=C(c2ccccc2)N1 (centres undefined)	?	11%[57.1 µM]	-3%	-14%	12%	-20%[57.1 µM]
CC(C)(C)c1ccc(C(=O)Nc2ccc(Cl)cn2)cc1	·	·	·	·	0%	·
Clc1ccccc1C1(c2ccnc(NCCc3cccnc3)n2)CCNCC1	·	·	·	·	20µM*	·
